From PubChem
Compounds with a hit are over-represented: about 2.8% of the library has one in this group of screens.
HIF-2a inh – HIF-2a reporter inhibitors, primary screen, luminescence, 786-0 RCC cells; inhibition, % at 18.8 µM; AID 624352, 2012; hit rate 0.72% among 360,000; 786-0 RCC cells HIF-2a reporter, luciferase luminescence, overnight;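 active = inhibition of the luminescence signal of 40% or more relative to plate controls, in a single-dose primary screen at 18.75 µM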
LMP1 NFkB inh – EBV LMP1-driven NF-kappaB luciferase reporter inhibitors, primary screen, cell-based, luminescence, single point. AID 504558, 2011. inhibition, % at 12.5 µM. LMP1-induced NF-kappaB luciferase reporter cells. hit rate 0.69% among 350,000; in the data active = inhibition above about 41%; inconclusive = no clear call, values can overlap the other calls;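 also: 0% = neutral control wells and 100% = reference inhibitor control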
PAX8 reporter – inhibitors of PAX8-driven TPO luciferase reporter, primary screen, RMG-I cells, single concentration; SteadyGlo, 24 h; inhibition, % at 12.6 µM; hit rate 1.2% among 360,000; AID 652154, 2013;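 active = mean replicate inhibition at least 60% with every replicate also reaching 60%; inconclusive = only one of the two criteria is met; inactive = mean below 60% and not all replicates reaching 60%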;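 also: luciferase light reporting Pax8 driven TPO promoter activity; plate controls were median of neutral control wells for no effect and mitoxantrone controls for full effect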
Peg3 promoter – Peg3 promoter-driven luciferase inhibitors, primary screen, cell-based, HeLa, luciferase luminescence | AID 588405, 2011 | inhibition, % at 20 µM | HeLa PEG-Prom luciferase reporter, overnight | hit rate 1.7% among 360,000;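 active = inhibition of at least 50% at 20 µM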
MITF TRPM1 inh – inhibitors of MITF-dependent TRPM1 promoter reporter, primary screen, cell-based, SK-MEL-5, single point, luciferase | SK-MEL-5 TRPM1 promoter luciferase, 24 h | inhibition, % at 12.5 µM | hit rate 0.83% among 330,000;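 active = mean inhibition across replicates of 60% or more, whatever share of single replicates reaches that level; inconclusive = some that reach 60%, reason not given; inactive = mean inhibition across replicates below 60%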
Shn3 3UTR inh – reduction of Shn3 3'UTR firefly luciferase signal, primary screen, Schnurri-3 inhibitor project, cell-based, Clone20 osteoblasts, set 2 | Clone20 osteoblast Shn3 3'UTR firefly luciferase, 24 h | inhibition, % at 12.5 µM | hit rate 0.52% among 360,000;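 active = mean inhibition of at least 75% with every replicate also reaching 75%; inconclusive = mean inhibition at least 75% but some replicate below; inactive = mean inhibition below 75%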;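 also: 0% = median of neutral control wells and 100% = pilot-screen positive control compound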
* hit, by the source's call; u = inconclusive; x = no result given.

SMILES	HIF-2a inh	LMP1 NFkB inh	PAX8 reporter	Peg3 promoter	MITF TRPM1 inh	Shn3 3UTR inh
CC1=Nc2ccccc2/C1=C/c1sc(=S)n(-c2cccc(C(=O)O)c2)c1O	41.0*	-0.1	14.7	-21.1	-6.9	-82.6
C[C@@H]1CN([C@H](C)CO)C(=O)Cc2cc(NC(=O)CCCCCC(=O)Nc3ccccc3N)ccc2O[C@@H]1CN(C)S(=O)(=O)c1ccc(F)cc1	x	x	0.0	x	x	x
C[C@H]1CCCCO[C@H](CN(C)S(=O)(=O)c2ccc(F)cc2)[C@@H](C)CN([C@@H](C)CO)C(=O)c2cc(NS(=O)(=O)c3ccccc3)ccc2O1	x	x	37.1	x	x	x
Cc1cccc(NC(=O)CSc2nc3ccccc3c(=O)n2C)c1C	6.1	13.9	7.1	19.0	x	86.7*
Cc1cccc(C(=O)N(Cc2ccco2)c2c(N)n(Cc3ccccc3)c(=O)[nH]c2=O)c1	2.4	68.5*	12.6	-1.6	5.1	19.7
COc1cccc(C(=O)Nc2cccc(-c3nnc(-c4ccccc4)o3)c2)c1	-72.2	-2.3	0.3	-10.4	-28.8	8.5
CC(C)OCCCNC(=O)c1cccc(NC(=O)c2ccccc2)c1	22.0	-9.5	126.5*	4.9	-0.2	8.1
C[C@@H]1CCCCO[C@H](CN(C)S(=O)(=O)c2cccs2)[C@@H](C)CN([C@@H](C)CO)C(=O)c2cc(NC(=O)Nc3ccc(C(F)(F)F)cc3)ccc2O1	x	x	75.1*	x	x	x
Cc1ccc(C(C(=O)NC(C)(C)C)N(Cc2ccco2)C(=O)Cn2nnc(-c3cccs3)n2)cc1 (stereo not given)	20.5	-33.0	25.1	17.9	3.9	11.9
O=C(/C=C/Nc1ccc(Br)cc1F)c1ccccc1	36.1	65.3*	-25.6	22.0	28.2	26.3
C/C(=N/NS(=O)(=O)c1ccc(CC(C)C)cc1)c1ccncc1	-0.3	16.9	29.9	32.5	19.1	87.4*
Cc1ccnc(NC(=O)c2cccc(NC(=O)c3ccc(Cl)c(Cl)c3)c2)c1	-36.6	86.0*	-37.4	-19.9	-5.8	-10.0
COc1cccc(S(=O)(=O)N[C@@H]2CC[C@H](CC(=O)NCc3ccc(F)cc3)O[C@H]2CO)c1	x	x	1.4	x	x	x
Cc1ccc(-c2csc3ncnc(NCCN4CCOCC4)c23)cc1	31.1	4.5	2.7	27.2	14.7	17.2
COc1ccc2oc(C(=O)Nc3ccc(S(=O)(=O)N(C)C4CCN(C)CC4)cc3)c(C)c2c1	-10.3	-47.5	3.4	75.0*	85.4*	60.1
Cc1[nH]c2ccccc2c1CCNC(=O)c1ccc2c(c1[N+](=O)[O-])C(=O)c1ccccc1C2=O	-29.2	3.7	x	101.5*	12.0	-7.5
O=C(CC1CC1)N[C@H]1C[C@@H]2O[C@@H](CO)CC[C@@H]2O[C@@H]1CCc1ccc(C#Cc2ccccc2)cc1	x	x	-59.7	x	x	x
COc1ccc(S(=O)(=O)Nc2ccc3c(c2)C(=O)N([C@@H](C)CO)C[C@H](C)[C@@H](CN(C)C(=O)NC2CCCCC2)OCCCC[C@@H](C)O3)cc1	x	x	-0.7	x	x	x
CN1CCN(C2=C(NS(=O)(=O)c3cccs3)C(=O)c3ccccc3C2=O)CC1	-3.4	-11.3	7.9	-12.6	76.6*	4.7
CC1(C)Cc2c(sc3c2c(=O)n(Cc2ccccc2)c2nncn32)CO1	6.1	54.0*	x	3.0	-5.0	7.2
Cc1ccc2[nH]cc(/C=C/c3cc[n+](C)cc3)c2c1	8.2	14.4	78.4*	18.1	38.2	39.5
C[C@H](NC(=O)[C@@H]1[C@@H](CO)[C@@H]2Cn3c(ccc(C4=CCCC4)c3=O)[C@H]1N2C(=O)C1CC1)c1ccccc1	x	x	14.9	x	x	x
COC(=O)c1ccc(CN2CC(=O)N3[C@H](C2)[C@H](c2ccc(-c4ccccc4F)cc2)[C@@H]3CO)cc1	x	x	7.3	x	x	x
O=C(CC1SC(=Nc2ccc(OC(F)F)cc2)N(CCN2CCOCC2)C1=O)Nc1ccccc1 (stereo not given)	-7.9	-0.4	64.4*	-2.7	2.1	-15.3
COCC(=O)N1CC2(C1)CN(C(=O)Nc1ccccc1F)[C@H](CO)c1[nH]c3cc(OC)ccc3c12	x	x	-28.0	x	x	x
SMILES	HIF-2a inh	LMP1 NFkB inh	PAX8 reporter	Peg3 promoter	MITF TRPM1 inh	Shn3 3UTR inh
CO[C@H]1CN(C)C(=O)c2cc(NC(=O)C3CCCCC3)ccc2OC[C@H](C)N(Cc2cccnc2)C[C@@H]1C	x	x	-3.1	x	x	x
Oc1c(C(Nc2ccccn2)c2cccnc2)cc(Cl)c2cccnc12 (stereo not given)	25.3	8.7	x	25.9	6.5	48.6
O=C(NC1CCCC1)C(c1ccc(F)cc1)N(Cc1ccc(Cl)cc1)C(=O)CCl (stereo not given)	18.3	4.6	6.9	62.0*	31.7	-2.8
CN(CCC#N)C(=S)Nc1ccc(F)cc1	17.1	56.6*	5.2	6.3	5.8	6.4
CN(C)c1ccc(Sc2ccc3nc(N)nc(N)c3c2)cc1	-4.3	17.4	52.8	105.4*	x	79.8
CCCCN1C=CC(=C2C(=O)c3ccccc3C2=O)C=C1	89.5*	75.0*	82.1*	109.8*	95.5*	91.2*
COC(=O)c1ccc(COc2ccc(/C=C(\C#N)c3nc4ccccc4[nH]3)cc2OC)o1	-0.1	-25.0	x	10.0	10.3	37.6
CN(C)CCCN(Cc1ccccc1)C(=S)Nc1cccc(C(F)(F)F)c1	9.5	-4.8	0.9	13.0	1.6	8.4
CCN(CC)CCNc1cc(C)c(C#N)c2nc3ccccc3n12	2.0	-2.5	-23.6	6.7	15.1	-28.4
Fc1ccc(C2CCNCC2COc2ccc3c(c2)OCO3)cc1 (stereo not given)	11.5	-9.0	-21.3	61.4*	-9.4	8.8
Cc1cccc(CSc2cccc3cccnc23)c1	-147.0	-14.4	x	28.4	21.2	96.4*
